According to ChEMBL document CHEMBL3988442, “University of Dundee, Small-Polar-MMV Screening Library” (2021):
In all, about 67,000 compounds went through this assay and about 300 (0.45%) showed an effect of 50% or more. The sample holds strong results, similar compounds and a random draw of the others, so the mix is not that of the screen.

Target: Polyketide synthase Pks13 (Mycobacterium tuberculosis (strain ATCC 25618 / H37Rv)) (UniProt I6X8D2)
Test: Mycobacterium tuberculosis Polyketide synthase 13 Thioesterase (PKS13)
Assay type: functional
Design: scale not given: in the data most compounds retested in dose-response had high values
Conditions: 30 µM

Polyketide synthase Pks13 (Mycobacterium tuberculosis (strain ATCC 25618 / H37Rv)), sequence (I6X8D2 whole entry): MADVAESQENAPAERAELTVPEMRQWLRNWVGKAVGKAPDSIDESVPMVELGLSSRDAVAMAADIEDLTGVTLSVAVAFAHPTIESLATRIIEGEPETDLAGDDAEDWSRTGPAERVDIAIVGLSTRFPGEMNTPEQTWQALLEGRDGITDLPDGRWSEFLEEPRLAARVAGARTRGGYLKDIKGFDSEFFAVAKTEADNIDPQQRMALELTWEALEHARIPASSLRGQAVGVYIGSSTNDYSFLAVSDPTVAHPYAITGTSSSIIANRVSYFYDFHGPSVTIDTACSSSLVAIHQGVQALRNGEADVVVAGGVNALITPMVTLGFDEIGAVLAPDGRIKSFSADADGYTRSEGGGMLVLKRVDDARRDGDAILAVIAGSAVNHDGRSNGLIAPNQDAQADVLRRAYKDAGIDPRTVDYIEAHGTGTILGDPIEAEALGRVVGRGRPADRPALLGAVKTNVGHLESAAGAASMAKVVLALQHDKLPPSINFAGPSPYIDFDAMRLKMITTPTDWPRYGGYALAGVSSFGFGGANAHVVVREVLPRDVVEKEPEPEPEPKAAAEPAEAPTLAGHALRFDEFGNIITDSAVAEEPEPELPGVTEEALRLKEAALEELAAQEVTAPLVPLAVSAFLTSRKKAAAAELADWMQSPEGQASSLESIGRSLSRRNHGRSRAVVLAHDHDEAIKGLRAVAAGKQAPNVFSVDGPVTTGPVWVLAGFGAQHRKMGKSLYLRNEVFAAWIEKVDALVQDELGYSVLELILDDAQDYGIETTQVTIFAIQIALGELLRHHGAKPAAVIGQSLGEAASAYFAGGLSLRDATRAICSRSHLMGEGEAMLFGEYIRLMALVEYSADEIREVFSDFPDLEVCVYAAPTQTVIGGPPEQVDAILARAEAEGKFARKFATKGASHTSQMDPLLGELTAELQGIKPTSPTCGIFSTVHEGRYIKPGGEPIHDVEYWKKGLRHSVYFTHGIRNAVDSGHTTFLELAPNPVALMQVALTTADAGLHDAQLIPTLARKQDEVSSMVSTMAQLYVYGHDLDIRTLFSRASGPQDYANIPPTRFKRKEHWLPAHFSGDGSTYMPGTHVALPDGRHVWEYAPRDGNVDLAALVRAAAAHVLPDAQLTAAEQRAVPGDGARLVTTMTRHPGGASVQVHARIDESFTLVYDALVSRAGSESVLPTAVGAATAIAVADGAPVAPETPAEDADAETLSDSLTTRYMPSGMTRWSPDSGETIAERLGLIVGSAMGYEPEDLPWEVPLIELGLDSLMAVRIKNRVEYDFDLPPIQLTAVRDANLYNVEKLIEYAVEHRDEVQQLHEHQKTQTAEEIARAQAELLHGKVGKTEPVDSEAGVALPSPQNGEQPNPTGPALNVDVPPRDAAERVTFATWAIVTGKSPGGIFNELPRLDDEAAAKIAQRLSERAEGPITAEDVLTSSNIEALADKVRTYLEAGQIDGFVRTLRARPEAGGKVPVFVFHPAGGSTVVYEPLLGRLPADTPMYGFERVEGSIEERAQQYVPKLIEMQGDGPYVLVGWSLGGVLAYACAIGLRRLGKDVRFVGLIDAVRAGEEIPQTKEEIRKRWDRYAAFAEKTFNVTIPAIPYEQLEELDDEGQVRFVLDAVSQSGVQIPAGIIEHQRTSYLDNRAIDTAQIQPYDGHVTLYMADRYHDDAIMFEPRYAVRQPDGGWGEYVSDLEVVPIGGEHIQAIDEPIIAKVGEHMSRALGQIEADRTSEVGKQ

Compound	Percent Effect
Cc1cc(CN2CC[C@@H]3[C@@H](CCC(=O)N3CCc3c[nH]cn3)C2)oc1C	-32.9%
Cc1noc([C@@]23CCO[C@@H]2CCN(C(=O)c2ccsc2)C3)n1	-23.9%
COCCN1CC(=O)N2CC[C@@H](O)C[C@H]2C1=O	7.83%
O=C(Cc1cnccn1)N1C[C@H]2CC[C@@H]1CN(Cc1cscn1)C2	-24.8%
O=C(c1cccnc1)N1CCN2C(=O)N(Cc3ccc(F)cc3)C[C@H]2C1	2.86%
COCCNc1nc2c(c(NCC3CCOC3)n1)CCNCC2 (stereo not given)	89.6%
O=C(CCc1n[nH]c2c1CCCC2)N1C[C@@H]2CC[C@H](C1)N(CC1CC1)C2	-15.4%
COc1cc2nc(NCc3scnc3C)nc(N)c2cc1OC	12.1%
CCOc1ccc(NC2CCN(CC(F)(F)F)C2=O)cc1C (stereo not given)	7.36%
CN(C)C(=O)c1cn[nH]c1C1(C)CCCN(Cc2ccccn2)C1 (stereo not given)	-25%
CSCCCN1C[C@H]2CC[C@@H]1CN(Cc1[nH]cnc1C)C2	-11.9%
CC(=O)c1ccc(Nc2nc(N)nc3c2nc(C)n3C)cc1	2.22%
COCc1nc(C(=O)N2CCCC2c2cccc(C)c2)cs1 (stereo not given)	-1.31%
CS(=O)(=O)c1ccc(-c2nc(C(=O)N3CCCC3)n3ccccc23)cc1	74.1%
COCC1CCN(C(=O)c2cc(-c3ccco3)nc3c(Cl)cccc23)C1 (stereo not given)	66.3%
CN(Cc1ccccn1)C1CCC[C@@H]2CN(CC3CC3)C[C@H]12 (stereo not given in full)	-21.9%
O=C(CC1CC1)N1C[C@H]2CCN[C@H]2C1	1.79%
O[C@@]1(c2ccccn2)CC[C@H]2CN(Cc3cccc(Cl)c3Cl)C[C@H]21	-48.7%
CC(C)CCC(=O)NC(C)c1nnc2n1CCCCC2 (stereo not given)	-2.75%
O=C(NCc1ccccn1)[C@H]1COC[C@H]2CN(C3CCCC3)C[C@H]21	-25.1%
CC(C)c1nnc(CN2CCCC3(CC2)CN(C)C(=O)O3)o1 (stereo not given)	-10.9%
Cc1c[nH]c(C(=O)N2C[C@H]3CC[C@@H]2CN(Cc2cscn2)C3)n1	-15.7%
N#Cc1cccc(N2CCC(CO)(CCCc3ccccc3)CC2)n1	67.6%
CCCN1CCN(Cc2cccc(OC(C)C)c2)[C@H]2CS(=O)(=O)C[C@H]21	-8.54%

Compound	Percent Effect
Cn1cc(-c2ncc3c(c2C(=O)O)CCN(CC2CC2)C3)cn1	-9.1%
O=C(C1CCC1)N1C[C@@H]2CC[C@H](C1)N(S(=O)(=O)c1ccccc1)C2	-44.5%
Cc1nnc([C@H]2C[C@H]3OCC[C@H]3N(S(=O)(=O)N(C)C)C2)o1	-28.4%
O=c1ccc2c(n1CC1CCOCC1)CCN(Cc1ccoc1)CC2	52.6%
COCCN1C(=O)C[C@@H]2[C@H]1CCN2C(=O)c1ccc[nH]1	-9.69%
Cc1nc(CC(=O)NCCN2CCC(c3ccccc3C)C2)cs1 (stereo not given)	5.3%
Nc1cc(C(=O)NCC2CCN(Cc3ccncc3F)C2)ccn1 (stereo not given)	141%
CNC[C@H]1CC[C@H](c2cc(CN(C)C(=O)c3cnccn3)n(C)n2)CC1	-6.04%
c1ccc(CCCN2CC[C@H](c3nnc(-c4ccccc4)o3)C2)cc1	96.4%
O=C(NCC1CC1)[C@H]1C[C@@H]2CCN(Cc3nccs3)C[C@@H]2O1	-42.1%
CCN1CC[C@@]2(C(=O)N3CCOCC3)CCN(C(=O)NC)CC[C@@H]12	-31.8%
CCc1noc(CNc2ccc(CC(=O)N3CCSCC3)cc2)n1	-12.3%
CCS(=O)(=O)N1C[C@@H]2CN(Cc3ccco3)CCO[C@@H]2C1	-0.26%
Cc1noc([C@H]2COC[C@H]3CN(C(=O)Cc4ccsc4)C[C@H]32)n1	-1.57%
O=C1O[C@@H]2CN(Cc3cccc(O)c3)C[C@@H]2N1CCCN1CCOCC1	-3.82%
Cn1cc(C[C@H]2[C@H](N3CCOCC3)CCN2c2ncc(F)cn2)cn1	56%
CNCc1cn(C[C@H]2C[C@@H]3CCN2C[C@@H]3C(=O)NC2CCCCC2)nn1	-24.7%
Cc1cc2c(N)nc(=O)n(CC(=O)Nc3cccc(Cl)c3)c2s1	11.9%
CC(=O)c1cc(CN2C[C@H]3CC[C@@H]2CN(S(=O)(=O)N(C)C)C3)cs1	-12.2%
Cc1cnc(C(=O)N2C[C@H]3CN(Cc4cccnc4)C[C@H]3C2)cn1	-17.6%
O=C(c1ccccc1)N1C[C@@H]2CC[C@H](C1)N(Cc1cc(F)ccc1Cl)C2	3.66%
CSc1ccc2cc(CN(C)CCO)c(=O)[nH]c2c1	67%
CC(Nc1cnn(C)c(=O)c1Cl)c1ccc(F)cc1 (stereo not given)	-8.28%
N#Cc1cccc(N2CCC(CO)(CCOc3ccccc3)CC2)n1	128%

Compound	Percent Effect
O=C(c1ccco1)N1CCO[C@@H]2CN(c3ccccc3)CC[C@@H]2C1	-28.4%
COC(=O)Cn1cccc(S(=O)(=O)N2CCC(C)CC2)c1=O	50.5%
COCCCN1CCN([C@@H]2c3ccccc3C3(CCNCC3)[C@H]2O)CC1	-9.22%
O=C(CC1CC1)N[C@@H]1CN(Cc2nccs2)C[C@@H]2CCCO[C@@H]21	-33.5%
O=C1CCCN1Cc1ncn2c1CN(C(=O)NC1CCCC1)CCC2	60.1%
CC(C)(CO)CNC(=O)c1cc(-c2cc[nH]n2)n2ccccc12	67.2%
Cc1ccc(N2CCCC3(COCCN(c4nccs4)C3)C2)nn1 (stereo not given)	-10.9%
O=C(COCc1ccccc1Cl)N1CCN(c2ncccn2)CC1	0.958%
CC1CCc2nc(O)c(C(=O)NCCN(C)C)cc2C1 (stereo not given)	-47.6%
CCN1CC(C(=O)N2CCN(c3nsc4ccccc34)CC2)CCC1=O (stereo not given)	105%
CC(C(=O)NCCOc1ccc2c(c1)OCO2)n1cncn1 (stereo not given)	-36.9%
CC(C)N1CCO[C@H]2CN(C(=O)c3ccncc3F)C[C@H]21	-27%
CCOc1ccc(-c2ccc3c(c2)OCO3)cc1C(N)=O	-15.1%
CS(=O)(=O)NC[C@]12COC[C@H]1CN(C(=O)CCc1ccccc1)C2	-0.91%
COc1cccc(-c2cccc(CN3C[C@@H]4CC[C@H](C3)N(C)C4=O)c2)c1	6.34%
CNC(=O)[C@H]1C[C@@H]2CN(Cc3csc(C)n3)C[C@@H]2N1S(C)(=O)=O	-33.5%
CN(Cc1cncnc1)[C@H]1CN(CC2CC2)[C@@H]2CCCO[C@@H]21	-5.38%
CO[C@@H]1CCN(c2ncc(F)cn2)[C@@H]2CN(CC3CC3)C[C@@H]21	-32.1%
CCOc1c(Br)cc(/C=C/c2ncc(C(=O)O)s2)cc1OC	-5.74%
O=C1N(CC2CC2)CCC12CCN(c1ncccn1)CC2	2.59%
O=C1C[C@H]2CC[C@@H](CN1)N2C1CCSCC1	-1.94%
Cc1noc(C)c1CCC(=O)NCC1(O)CCCN(c2ccccn2)C1 (stereo not given)	9.52%
